# Compounds without any hit were thinned out: in the full panel of roughly 79,000, 15% have a hit. Values without a mark were called inactive. Active and inactive are the calls of the source. Cut-off read from the data, not from the text of the source: active = growth inhibition above about 70%; inactive = the rest.
# Tests used:
# [1] = NCI Yeast Anticancer Drug Screen. Data for the rad52 strain (AID 147);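 note: 0% = growth of vehicle-treated control cultures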; details: S. cerevisiae rad52 mutant growth inhibition, stronger effect = higher value
# Outline: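 Growth of repair-deficient yeast cells was compared between compound-treated and vehicle-treated cultures to give percent inhibition.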
# [2] = NCI Yeast Anticancer Drug Screen. Data for the wt1 strain (AID 149);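 note: 0% = growth of vehicle-treated wt1 cultures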; details: S. cerevisiae wt1 strain (SPY 50644) growth inhibition, stronger effect = higher value
# Outline: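 wt1 strain grown with compound or vehicle; inhibition taken from the growth difference.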
# [3] = NCI Yeast Anticancer Drug Screen. Data for the rad50EPP+ strain (AID 151);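 note: 0% = growth of vehicle-treated control cultures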; details: S. cerevisiae rad50 mutant strain, stronger effect = higher value
# Outline: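 Measured: growth inhibition of rad50EPP+ yeast. Reference: vehicle-treated controls. Screen uses strains with defined genetic alterations in DNA damage repair or cell cycle control.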
# [4] = NCI Yeast Anticancer Drug Screen. Data for the mgt1 strain (AID 153); details: S. cerevisiae mgt1 mutant growth inhibition, stronger effect = higher value
# Outline: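 Compounds were applied to mgt1 mutant yeast, and growth was then compared against vehicle-treated control cultures to give percent inhibition.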
# [5] = NCI Yeast Anticancer Drug Screen. Data for the rad50 strain (AID 155);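 note: 0% = growth of vehicle-only cultures of the same strain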; details: S. cerevisiae rad50 strain growth inhibition, stronger effect = higher value
# Outline: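 DNA repair mutant yeast, compound exposure, growth read-out; inhibition is taken relative to vehicle.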
# [6] = NCI Yeast Anticancer Drug Screen. Data for the mec2-1 strain (AID 157); details: S. cerevisiae mec2-1 strain, stronger effect = higher value
# Outline: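 Compounds were applied to mec2-1 yeast cells. Their growth was then compared with that of vehicle-treated cultures to give growth inhibition.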
# [7] = NCI Yeast Anticancer Drug Screen. Data for the rad14 strain (AID 159);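 note: 0% = growth of vehicle-treated control cultures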; details: S. cerevisiae rad14 strain growth inhibition, stronger effect = higher value
# Outline: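 DNA repair-defective yeast, compound-exposed; % growth inhibition derived by comparison with vehicle-treated controls.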
# [8] = NCI Yeast Anticancer Drug Screen. Data for the sgs1 mgt1 strain (AID 161);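 note: 0% = growth of cultures given vehicle only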; details: S. cerevisiae sgs1 mgt1 strain, stronger effect = higher value
# Outline: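 Growth of a repair-deficient yeast mutant was monitored after compound treatment and expressed as inhibition relative to vehicle-treated cultures.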
# [9] = NCI Yeast Anticancer Drug Screen. Data for the CLN2oe strain (AID 163);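 note: 0% = growth of vehicle-only control cultures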; details: S. cerevisiae CLN2oe strain, stronger effect = higher value
# Outline: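 Cells of an engineered yeast line with disturbed cell-cycle regulation are treated with compound. Inhibition of growth is then calculated relative to the vehicle-treated reference.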
# [10] = NCI Yeast Anticancer Drug Screen. Data for the cln2 rad14 strain (AID 165);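 note: 0% = growth equal to vehicle treated cultures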; details: S. cerevisiae cln2 rad14 strain, stronger effect = higher value
# Outline: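 Strain: cln2 rad14 yeast, altered in cell cycle control and DNA damage repair. Read-out: growth inhibition vs vehicle.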
# [11] = NCI Yeast Anticancer Drug Screen. Data for the bub3 strain (AID 167); details: S. cerevisiae bub3 mutant strain, stronger effect = higher value
# Outline: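 In this screen, a yeast mutant lacking normal mitotic checkpoint function is challenged with compound. Relative growth versus vehicle gives the inhibition value.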
# [12] = NCI Yeast Anticancer Drug Screen. Data for the wt2 strain (AID 169);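 note: 0% = growth of vehicle-treated yeast cultures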; details: S. cerevisiae wt2 strain growth inhibition, stronger effect = higher value
# Outline: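 Growth of compound-treated yeast is measured and expressed as inhibition relative to vehicle-only controls.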
# [13] = NCI Yeast Anticancer Drug Screen. Data for the mlh1 strain (AID 171);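 note: 0% = growth of vehicle-treated control cultures of the same strain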; details: S. cerevisiae mlh1 strain growth inhibition, stronger effect = higher value
# Outline: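 Test agents were incubated with yeast bearing a defined DNA damage repair or cell cycle control alteration; values are growth inhibition normalised to vehicle-treated cultures.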
# [14] = NCI Yeast Anticancer Drug Screen. Data for the sgs1 strain (AID 173);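 note: 0% = growth of vehicle-only control cultures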; details: S. cerevisiae sgs1 mutant, stronger effect = higher value
# Outline: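 Strain with an altered DNA repair or cell cycle pathway exposed to compound. Growth then measured. Value = inhibition versus vehicle control.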
# [15] = NCI Yeast Anticancer Drug Screen. Data for the mlh1 rad18 strain (AID 175); details: S. cerevisiae mlh1 rad18 strain growth inhibition, stronger effect = higher value
# Outline: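 A repair-deficient yeast strain is exposed to test compound, and growth is scored relative to vehicle-treated controls.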
# [16] = NCI Yeast Anticancer Drug Screen. Data for the rad18 strain (AID 177); details: S. cerevisiae rad18 mutant growth inhibition, stronger effect = higher value
# Outline: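 DNA-repair-defective yeast; compound treatment; growth inhibition scored against vehicle.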
# [17] = at 5.0 µM (retest, dose inferred, filed as 0.5)
# [18] = at 50.0 µM (retest, dose inferred, filed as 5.0)
compound,measurement,setting,value
CC1=C(N2CC2)C(=O)c2ccccc2C1=O,growth inhibition,[1]; at 1.2 µM,1%
same,growth inhibition,[1]; at 3.7 µM,11%
same,growth inhibition,[1]; at 11.0 µM,22%
same,growth inhibition,[1]; at 33.0 µM,69%
same,growth inhibition,[1]; at 100.0 µM,97% (active)
same,growth inhibition,[2]; at 1.2 µM,-5%
same,growth inhibition,[2]; at 3.7 µM,-6%
same,growth inhibition,[2]; at 11.0 µM,-6%
same,growth inhibition,[2]; at 33.0 µM,-2%
same,growth inhibition,[2]; at 100.0 µM,41%
same,growth inhibition,[3]; at 1.2 µM,5%
same,growth inhibition,[3]; at 3.7 µM,16%
same,growth inhibition,[3]; at 11.0 µM,48%
same,growth inhibition,[3]; at 33.0 µM,79% (active)
same,growth inhibition,[3]; at 100.0 µM,96% (active)
same,growth inhibition,[4]; at 1.2 µM,0%
same,growth inhibition,[4]; at 3.7 µM,-49%
same,growth inhibition,[4]; at 11.0 µM,2%
same,growth inhibition,[4]; at 33.0 µM,13%
same,growth inhibition,[4]; at 100.0 µM,36%
same,growth inhibition,[5]; at 1.2 µM,1%
same,growth inhibition,[5]; at 3.7 µM,1%
same,growth inhibition,[5]; [17],-103%
same,growth inhibition,[5]; at 11.0 µM,23%
same,growth inhibition,[5]; at 33.0 µM,70% (active)
same,growth inhibition,[5]; [18],84% (active)
same,growth inhibition,[5]; at 50.0 µM,53.7%
same,growth inhibition,[5]; at 100.0 µM,97% (active)
same,growth inhibition,[6]; at 1.2 µM,4%
same,growth inhibition,[6]; at 3.7 µM,3%
same,growth inhibition,[6]; [17],-46%
same,growth inhibition,[6]; at 11.0 µM,6%
same,growth inhibition,[6]; at 33.0 µM,11%
same,growth inhibition,[6]; [18],4%
same,growth inhibition,[6]; at 50.0 µM,19.8%
same,growth inhibition,[6]; at 100.0 µM,49%
same,growth inhibition,[7]; at 1.2 µM,2%
same,growth inhibition,[7]; at 3.7 µM,3%
same,growth inhibition,[7]; at 11.0 µM,14%
same,growth inhibition,[7]; at 33.0 µM,32%
same,growth inhibition,[7]; at 100.0 µM,92% (active)
same,growth inhibition,[8]; [17],-41%
same,growth inhibition,[8]; [18],72% (active)
same,growth inhibition,[8]; at 50.0 µM,43%
same,growth inhibition,[9]; at 1.2 µM,-1%
same,growth inhibition,[9]; at 3.7 µM,0%
same,growth inhibition,[9]; at 11.0 µM,0%
same,growth inhibition,[9]; at 33.0 µM,2%
same,growth inhibition,[9]; at 100.0 µM,39%
same,growth inhibition,[10]; [17],-60%
same,growth inhibition,[10]; [18],48%
same,growth inhibition,[10]; at 50.0 µM,-6.55%
same,growth inhibition,[11]; at 1.2 µM,-3%
same,growth inhibition,[11]; at 3.7 µM,-2%
same,growth inhibition,[11]; [17],-64%
same,growth inhibition,[11]; at 11.0 µM,2%
same,growth inhibition,[11]; at 33.0 µM,16%
same,growth inhibition,[11]; [18],16%
same,growth inhibition,[11]; at 50.0 µM,-8.05%
same,growth inhibition,[11]; at 100.0 µM,66%
same,growth inhibition,[12]; at 1.2 µM,0%
same,growth inhibition,[12]; at 3.7 µM,1%
same,growth inhibition,[12]; at 11.0 µM,2%
same,growth inhibition,[12]; at 33.0 µM,0%
same,growth inhibition,[12]; at 100.0 µM,34%
same,growth inhibition,[13]; at 1.2 µM,7%
same,growth inhibition,[13]; at 3.7 µM,-3%
same,growth inhibition,[13]; at 11.0 µM,2%
same,growth inhibition,[13]; at 33.0 µM,9%
same,growth inhibition,[13]; at 100.0 µM,64%
same,growth inhibition,[14]; at 1.2 µM,0%
same,growth inhibition,[14]; at 3.7 µM,10%
same,growth inhibition,[14]; at 11.0 µM,36%
same,growth inhibition,[14]; at 33.0 µM,67%
same,growth inhibition,[14]; at 100.0 µM,96% (active)
same,growth inhibition,[15]; [17],-99%
same,growth inhibition,[15]; [18],65%
same,growth inhibition,[15]; at 50.0 µM,46.2%
same,growth inhibition,[16]; at 1.2 µM,36%
same,growth inhibition,[16]; at 3.7 µM,72% (active)
same,growth inhibition,[16]; at 11.0 µM,91% (active)
same,growth inhibition,[16]; at 33.0 µM,96% (active)
same,growth inhibition,[16]; at 100.0 µM,98% (active)
